T1: UNK ZnF1-3 (human, UniProt Q9C0B0 31-174)
T1 sequence: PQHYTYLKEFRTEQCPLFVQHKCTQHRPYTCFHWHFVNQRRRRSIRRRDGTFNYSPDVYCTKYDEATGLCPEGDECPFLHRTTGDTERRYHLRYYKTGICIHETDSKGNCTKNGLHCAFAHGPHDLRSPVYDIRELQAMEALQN

B1: chr1:39494447:39494448:+_ENSG00000168653_ENST00000372967|hu_mus|hu_hu_hu_mus_False|48_48 (ssRNA)
RNA: GGGAGUUCUACAGUCCGACGAUCGCACCGAGCGGCGUUCUUAUAGGGCUGUUCUGCGCUUAGGAACAUAAAGUGCCGGUCCAGGCUAAGGCCGAACUUUUUCUGUAUGUCAAGGAAAGGCAUGGCUCUGCAGUGCCCUUGUCACAACAGAGGAUUGAGCAUCA
B2: chr2:131829505:131829506:-_ENSG00000152102_ENST00000409185|hu_mus|FALSE|FALSE (ssRNA)
RNA: GGGAGUUCUACAGUCCGACGAUCCGCUCCAGGGUACAUGUUAGGAGAAUAGGCAGGUGCUGCUGCAUAGCCCACAGGAAAACCAGCUGGAUAUCCAAUUCCUUUGGCAUUUGCAUAGGGAACGCCAGAAGACCCAGGGCUAUACAACAGAGGAUUGAGCAUCA
B3: chr17:65336665:65336666:-_ENSG00000197170_ENST00000356126|hu_mus|FALSE|FALSE (ssRNA)
RNA: GGGAGUUCUACAGUCCGACGAUCACACAUGUCCUGUUUUUAUUACUAUCACGUGGCUGUCAGGUGAAUAAAAACAAAUAGUAUGAACACACUCAAGGAAAGCUGAGACACAAACCUUUCUGUCUUCAGACUGAAAAAAUGUUUCAACAGAGGAUUGAGCAUCA
B4: chr12:55960871:55960872:-_ENSMUSG00000062929_ENSMUST00000078124|mus_hu|FALSE|FALSE (ssRNA)
RNA: GGGAGUUCUACAGUCCGACGAUCUACUAAUGUUUAAGACUGCUAUUAUCAAUUCCUAUUCCAAUUCAAUUUGCAAAAUAUAUUCAGAAAUAGUAGGUGAAAUGACUGUUCCGAAACAUCAGAAGUAUCAUUAAACUUUUAAAGCAACAGAGGAUUGAGCAUCA
B5: chr1:58468927:58468928:-_ENSMUSG00000026034_ENSMUST00000148330|mus_mus|mus_mus_mus_hu_False|98_108 (ssRNA)
RNA: GGGAGUUCUACAGUCCGACGAUCAAUCUAUAAUUACUGAAAGAUGUACCUUAGCUAUGUACUUAAUGAACCAAAUUACCCAAACAAAAUAAACAUGGCAAUAUAAAAAUGUUAAGAAUUUACAAAGCUGUACAAAAUAACUUACAACAGAGGAUUGAGCAUCA
B6: chr10:62229464:62229465:-_ENSMUSG00000020074_ENSMUST00000020268|mus_mus|FALSE|FALSE (ssRNA)
RNA: GGGAGUUCUACAGUCCGACGAUCCAGUUGAAAUGGUCUUGACAAAGGGAAAGCAUCCACCCAUGUAAACUGAGCAUCAAAAAAGUCACUAGGAAUAUAUAAGUUCUGAUAACGGCGCCUUAGUUCCAUCAUGUCACAACUGGGCAACAGAGGAUUGAGCAUCA
B7: chr14:105707756:105707757:+_ENSMUSG00000053253_ENSMUST00000138283|mus_hu|motif|central (ssRNA)
RNA: GGGAGUUCUACAGUCCGACGAUCAUUUAUUUUUCUUAUAAAGGACAUUUGGUAUUCCCACAUUUUCUUAAAAUUUGUCCGGAAACAAAUUCUAUCUUUAACACUCACGUUUCUAAAUAUAUAUAUGUGUGUGUGUAUAUAUAUCAACAGAGGAUUGAGCAUCA
B8: chr1:235506153:235506154:+_ENSG00000152904_ENST00000391855|hu_hu|FALSE|FALSE (ssRNA)
RNA: GGGAGUUCUACAGUCCGACGAUCCUACUCACCUAUUUACUGUUUCUGGAGAAUAACAAAUUUUUUAAAAGGUGGUAAGGCUAAAAGACAAAAAAAAGAUUAACUAAAAUAAGCUAUGAGGUCCAAUCAAGAAUGGCUUAACAUCAACAGAGGAUUGAGCAUCA
B9: chr10:33190432:33190433:-_ENSG00000150093_ENST00000302278|hu_mus|hu_hu_hu_mus_True|68_78 (ssRNA)
RNA: GGGAGUUCUACAGUCCGACGAUCUACAUUUUCCAAACCUGCAUGUGAAUAAAACCCUGGCAAUAUUGCCCUAAAGCUACCCUACUGUGACUAAGAUGCUGCUGCUGUGAGCUUGGUGUUGCAAAAUCCGCCUGAGUAGGAUUCCAACAGAGGAUUGAGCAUCA
B10: chr10:123500321:123500322:-_ENSG00000107669_ENST00000369043|hu_mus|FALSE|FALSE (ssRNA)
RNA: GGGAGUUCUACAGUCCGACGAUCGAUAUGCUAAGAAACCACACAAAACUGGCAUUUGCAAAUGGAUAAAAAUAGGAUAGAUUGCUUGAAAGAAAACAUAAACAAUAAUUUUAUCUAAAUAAUUUUAAUUGAGUGACUAUAUUCCAACAGAGGAUUGAGCAUCA
B11: chr1:120316058:120316059:+_ENSMUSG00000064302_ENSMUST00000049404|mus_mus|FALSE|FALSE (ssRNA)
RNA: GGGAGUUCUACAGUCCGACGAUCCACCAUGUGUGUCUGAAGAGCAGCUGGUAGGAUAUUAAAAGUCCAAUUUAAAUAACUAGUAGGCAAUAAAGGAGAGAGUGGCGGAGUGAUGAUCUACAACUGGGUCUGAAAUACUUCAUACAACAGAGGAUUGAGCAUCA
B12: chr2:121263671:121263672:+_ENSMUSG00000027248_ENSMUST00000028683|mus_mus|FALSE|FALSE (ssRNA)
RNA: GGGAGUUCUACAGUCCGACGAUCAAAACGACAGUAUAAAGGGGGCACAUUUAUUGUCACUGUUCCAAAUGUACAAAAAAAAUUAGAAAAUAACCCCCCAACUCAAUUCCCCCCACCCCCACAACAUUCUUCCCAACACAAAUACAACAGAGGAUUGAGCAUCA
B13: chrX:71549762:71549763:+_ENSMUSG00000019087_ENSMUST00000019231|mus_mus|mus_mus_mus_hu_False|78_78 (ssRNA)
RNA: GGGAGUUCUACAGUCCGACGAUCAAACCCGUGUACUUCUUAUUGUUAGCACAACAUUCCCCCCCAACGAUAACGACAGCCAAGCAGGACAGACAGUUAAGUAGUACUUCCACACUCCCAAACUCAGGGAGCCCUAUAACCUUACAACAGAGGAUUGAGCAUCA
B14: chr10:62229464:62229465:-_ENSMUSG00000020074_ENSMUST00000020268|mus_hu|FALSE|FALSE (ssRNA)
RNA: B6 RNA with U27C, C69U, A93U, U99C, G102A, C105U

Positions count from the first letter of the chain named. In all, about 24,000 sequences were measured (“enrichment r”: median about 0.99, highest 2% from about 3.7 on). Only a selection was taken, and the highest values are over-represented in it overall.

The target in this assay is T1, UNK ZnF1-3. Put plainly: nsRBNS (natural sequence RNA bind-n-seq); RBNS binding buffer (assumed for nsRBNS): 25 mM Tris pH 7.5, 150 mM KCl, 3 mM MgCl2, 0.01% Triton X-100, 500 ug/ml BSA, 20 U/ml SUPERase-In, 4 C; UNK is unkempt and MSI1 is Musashi-1; names of the RNAs are library labels; protein concentration not given here; high values mean tight binding.
For the molecule B1, the binding signal was 0.888 enrichment R.

On to B2, for which the binding signal was determined as 0.945 enrichment R.

B3 returned a binding signal of 1.19 enrichment R.

Turning to B4, the binding signal came out at 0.797 enrichment R.

B5: the binding signal was 1.97 enrichment R.

As to B6, the binding signal turned out to be 3.38 enrichment R.

The molecule B7 came in with a binding signal of 0.913 enrichment R.

Turning to B8, the binding signal stood at 5.06 enrichment R.

B9 had a binding signal of 1.15 enrichment R.

Turning to B10, the binding signal is 5.07 enrichment R.

B11 showed a binding signal of 2.28 enrichment R.

Molecule B12 came in with a binding signal of 5.9 enrichment R.

In the case of B13, the binding signal came to 1.31 enrichment R.

For B14, the binding signal amounted to 6.32 enrichment R.

(Values after article PMC12136788.)
